In the supplement of paper PMC10849652:
Targets with a hit are over-represented here; the source holds about 7,900 in all. About 0.6% of all pairs of compound and target were hits. A number with no mark means an inactive call.

How the values were obtained:
Experiment in all cases: log2 fold change, soluble protein after heating vs DMSO (PISA); higher = thermal stabilisation; K562 cells, 10 uM, 30 min; active = over 0.2 and 3.5 SD of the protein, either way, in both replicates (recomputed)
[1] = compound: CC[C@@H]1C(=O)N(C)c2cnc(Nc3ccc(C(=O)NC4CCN(C)CC4)cc3OC)nc2N1C1CCCC1
Summary of the method: (§1)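 Soluble protein was quantified by TMTpro 16plex LC-MS/MS after channel sums were equalised. It was obtained as the supernatant after 21,000xg for 90 min from pooled aliquots of K562 cells (2×10^6 cells/mL, 10 μM compound, 30 min) heated for 3 min across 48°C-58°C and extracted in PBS with 0.5% NP-40 at 4°C. Thermal stability values are relative to control samples and come from duplicates. They are given as log2 fold changes.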

volasertib = compound: CC[C@@H]1C(=O)N(C)c2cnc(Nc3ccc(C(=O)N[C@H]4CC[C@H](N5CCN(CC6CC6)CC5)CC4)cc3OC)nc2N1C(C)C [volasertib]
Summary of the method: as §1

[2] = compound: CC[C@H](C)N1C=C(C2=C(C=C(C=C21)C3=CN=C(C=C3)N4CCNCC4)C(=O)NCC5=C(C=C(NC5=O)C)C)C
Summary of the method: as §1

epoxomicin = compound: CC[C@H](C)[C@@H](C(=O)N[C@@H]([C@@H](C)O)C(=O)N[C@@H](CC(C)C)C(=O)[C@]1(CO1)C)NC(=O)[C@H]([C@@H](C)CC)N(C)C(=O)C [epoxomicin]
Summary of the method: as §1

[3] = compound: CCn1c(C(=O)N(C2CC2)C2CC2)cc2c3c(ncn3C)c(Nc3cc(C)n(C)n3)nc21
Summary of the method: as §1

[4] = compound: CCn1cc(-c2ccnc3[nH]c(-c4cccc(CN(C)C)c4)cc23)c(-c2ccc(NC(=O)N(C)C)cc2)n1
Summary of the method: as §1

[5] = compound: CN(C)CC(=O)Nc1ccc2[nH]c(=O)c3ccccc3c2c1
Summary of the method: as §1

rosiglitazone = compound: CN(CCOC1=CC=C(C=C1)C[C@H]2C(=O)NC(=O)S2)C3=CC=CC=N3 (racemic) [rosiglitazone]
Summary of the method: as §1

[6] = compound: CN1C2=C(C3=C1C(=O)N(N=C3)CC4=CC(=CC=C4)N)SC(=C2)S(=O)C
Summary of the method: as §1

[7] = compound: CN1CCC(CNc2ccc3ncc(-c4cccc(OC(F)(F)F)c4)n3n2)CC1
Summary of the method: as §1

saracatinib = compound: CN1CCN(CCOc2cc(OC3CCOCC3)c3c(Nc4c(Cl)ccc5c4OCO5)ncnc3c2)CC1 [saracatinib]
Summary of the method: as §1

sotrastaurin = compound: CN1CCN(c2nc(C3=C(c4c[nH]c5ccccc45)C(=O)NC3=O)c3ccccc3n2)CC1 [sotrastaurin]
Summary of the method: as §1

alvocidib = compound: CN1CC[C@H](c2c(O)cc(O)c3c(=O)cc(-c4ccccc4Cl)oc23)[C@H](O)C1 [alvocidib]
Summary of the method: as §1

Tubastatin A = compound: CN1CCc2c(c3ccccc3n2Cc2ccc(C(=O)NO)cc2)C1 [Tubastatin A]
Summary of the method: as §1

[8] = compound: CNC(=O)C1=CC=CC=C1NC2=NC(=NC=C2Cl)NC3=C(C=C(C=C3)N4CCOCC4)OC
Summary of the method: as §1

defactinib = compound: CNC(=O)c1ccc(Nc2ncc(C(F)(F)F)c(NCc3nccnc3N(C)S(C)(=O)=O)n2)cc1 [defactinib]
Summary of the method: as §1

rucaparib = compound: CNCc1ccc(-c2[nH]c3cc(F)cc4c3c2CCNC4=O)cc1 [rucaparib]
Summary of the method: as §1

[9] = compound: CNc1nc(-c2ccc3c(N)n[nH]c3c2)cc(N2C[C@@H](C(=O)NC3CCCCC3)CC[C@H]2C)n1
Summary of the method: as §1

encorafenib = compound: COC(=O)N[C@@H](C)CNc1nccc(-c2cn(C(C)C)nc2-c2cc(Cl)cc(NS(C)(=O)=O)c2F)n1 [encorafenib]
Summary of the method: as §1

[10] = compound: COC(=O)[C@H](CCSC)NC(=O)C1=C(C=C(C=C1)NC[C@H](CS)N)C2=CC=CC=C2
Summary of the method: as §1

UniProt O60551, sequence (O60551 whole entry, looked up): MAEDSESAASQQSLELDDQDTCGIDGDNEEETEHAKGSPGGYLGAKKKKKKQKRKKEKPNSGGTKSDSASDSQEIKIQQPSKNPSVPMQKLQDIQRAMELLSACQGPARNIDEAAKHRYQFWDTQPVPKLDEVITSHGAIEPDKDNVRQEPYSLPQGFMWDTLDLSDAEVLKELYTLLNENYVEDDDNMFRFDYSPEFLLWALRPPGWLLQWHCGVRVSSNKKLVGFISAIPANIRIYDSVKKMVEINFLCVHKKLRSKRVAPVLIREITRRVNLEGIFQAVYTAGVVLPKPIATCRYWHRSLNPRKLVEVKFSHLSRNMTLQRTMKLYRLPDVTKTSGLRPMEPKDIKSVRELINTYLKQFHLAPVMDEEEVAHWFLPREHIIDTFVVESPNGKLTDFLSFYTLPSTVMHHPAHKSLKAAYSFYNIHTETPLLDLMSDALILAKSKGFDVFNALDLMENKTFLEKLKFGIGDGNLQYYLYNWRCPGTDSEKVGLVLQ
UniProt Q9BRA0, sequence (Q9BRA0 whole entry, looked up): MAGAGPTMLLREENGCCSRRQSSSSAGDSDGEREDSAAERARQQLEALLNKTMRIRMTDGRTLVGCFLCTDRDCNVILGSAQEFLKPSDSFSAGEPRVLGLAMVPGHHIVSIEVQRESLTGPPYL
UniProt Q9NZT2, sequence (Q9NZT2 whole entry, looked up): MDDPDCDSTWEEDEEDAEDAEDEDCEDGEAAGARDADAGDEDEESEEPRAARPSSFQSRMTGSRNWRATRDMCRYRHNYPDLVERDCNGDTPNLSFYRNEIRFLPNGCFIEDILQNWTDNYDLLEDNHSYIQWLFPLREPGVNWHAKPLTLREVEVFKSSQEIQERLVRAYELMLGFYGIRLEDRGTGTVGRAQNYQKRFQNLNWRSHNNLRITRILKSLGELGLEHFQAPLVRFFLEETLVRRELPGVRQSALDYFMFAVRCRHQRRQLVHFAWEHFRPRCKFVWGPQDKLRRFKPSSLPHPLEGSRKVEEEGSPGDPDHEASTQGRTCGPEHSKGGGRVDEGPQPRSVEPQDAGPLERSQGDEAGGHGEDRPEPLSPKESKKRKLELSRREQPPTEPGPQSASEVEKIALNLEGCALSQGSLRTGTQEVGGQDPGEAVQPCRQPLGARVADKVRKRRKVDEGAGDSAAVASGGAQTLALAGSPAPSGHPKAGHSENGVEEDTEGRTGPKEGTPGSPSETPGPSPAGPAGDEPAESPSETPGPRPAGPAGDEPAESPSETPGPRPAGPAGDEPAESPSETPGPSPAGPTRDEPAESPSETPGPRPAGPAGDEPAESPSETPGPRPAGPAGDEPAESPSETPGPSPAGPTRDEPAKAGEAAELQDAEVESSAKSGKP
UniProt Q96PU5, sequence (Q96PU5 whole entry, looked up): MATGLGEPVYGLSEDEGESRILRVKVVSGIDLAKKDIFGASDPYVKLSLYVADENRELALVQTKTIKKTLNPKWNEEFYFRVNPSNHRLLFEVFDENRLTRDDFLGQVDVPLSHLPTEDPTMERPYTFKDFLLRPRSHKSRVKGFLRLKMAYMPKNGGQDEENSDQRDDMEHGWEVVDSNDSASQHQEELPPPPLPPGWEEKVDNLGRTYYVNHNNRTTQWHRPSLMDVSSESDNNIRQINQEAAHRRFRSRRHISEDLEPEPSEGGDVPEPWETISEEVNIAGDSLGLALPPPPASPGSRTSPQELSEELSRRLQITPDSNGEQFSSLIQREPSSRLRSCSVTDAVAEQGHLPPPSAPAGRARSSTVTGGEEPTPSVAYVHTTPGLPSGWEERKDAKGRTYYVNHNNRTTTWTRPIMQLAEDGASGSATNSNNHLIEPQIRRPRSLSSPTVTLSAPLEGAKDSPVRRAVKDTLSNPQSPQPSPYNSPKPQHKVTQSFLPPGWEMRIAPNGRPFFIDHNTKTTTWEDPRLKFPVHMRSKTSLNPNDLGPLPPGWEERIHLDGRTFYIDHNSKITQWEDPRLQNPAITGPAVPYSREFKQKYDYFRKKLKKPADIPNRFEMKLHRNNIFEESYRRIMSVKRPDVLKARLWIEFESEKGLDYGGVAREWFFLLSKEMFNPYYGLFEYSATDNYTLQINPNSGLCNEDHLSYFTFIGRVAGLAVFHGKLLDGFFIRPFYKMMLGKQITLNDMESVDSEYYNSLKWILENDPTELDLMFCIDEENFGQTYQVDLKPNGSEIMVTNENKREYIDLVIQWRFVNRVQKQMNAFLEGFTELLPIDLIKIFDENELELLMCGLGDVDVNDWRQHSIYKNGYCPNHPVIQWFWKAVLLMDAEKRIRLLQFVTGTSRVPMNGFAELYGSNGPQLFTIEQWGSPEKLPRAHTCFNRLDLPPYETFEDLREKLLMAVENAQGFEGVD
UniProt Q12968, sequence (Q12968 whole entry, looked up): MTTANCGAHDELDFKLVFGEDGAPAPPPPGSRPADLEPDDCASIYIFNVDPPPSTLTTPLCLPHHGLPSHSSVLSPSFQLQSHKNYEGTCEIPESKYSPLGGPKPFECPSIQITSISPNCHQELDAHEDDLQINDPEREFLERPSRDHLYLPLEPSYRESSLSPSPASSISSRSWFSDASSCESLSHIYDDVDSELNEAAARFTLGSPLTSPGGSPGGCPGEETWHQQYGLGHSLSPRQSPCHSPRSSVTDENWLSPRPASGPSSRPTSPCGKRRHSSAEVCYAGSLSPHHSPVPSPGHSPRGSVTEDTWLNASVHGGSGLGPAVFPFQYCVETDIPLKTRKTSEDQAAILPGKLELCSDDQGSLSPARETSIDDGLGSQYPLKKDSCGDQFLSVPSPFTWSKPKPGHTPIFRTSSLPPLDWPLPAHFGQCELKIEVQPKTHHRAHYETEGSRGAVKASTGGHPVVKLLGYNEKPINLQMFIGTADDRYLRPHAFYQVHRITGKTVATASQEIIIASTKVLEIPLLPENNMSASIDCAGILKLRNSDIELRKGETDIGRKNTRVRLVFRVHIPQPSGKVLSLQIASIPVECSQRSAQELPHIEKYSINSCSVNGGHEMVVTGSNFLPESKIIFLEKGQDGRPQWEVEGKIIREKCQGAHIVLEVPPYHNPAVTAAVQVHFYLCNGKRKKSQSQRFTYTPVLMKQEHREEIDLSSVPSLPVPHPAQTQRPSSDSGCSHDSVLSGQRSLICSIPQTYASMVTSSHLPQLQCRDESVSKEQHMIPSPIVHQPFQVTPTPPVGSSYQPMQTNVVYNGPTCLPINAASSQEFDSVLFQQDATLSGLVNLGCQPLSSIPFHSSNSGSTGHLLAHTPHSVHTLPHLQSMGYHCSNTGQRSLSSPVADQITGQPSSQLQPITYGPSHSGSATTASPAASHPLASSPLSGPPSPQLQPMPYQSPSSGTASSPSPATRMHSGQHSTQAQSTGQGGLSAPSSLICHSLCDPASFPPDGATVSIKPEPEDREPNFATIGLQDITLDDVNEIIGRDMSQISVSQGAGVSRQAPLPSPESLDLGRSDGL
UniProt Q9BW27, sequence (Q9BW27 whole entry, looked up): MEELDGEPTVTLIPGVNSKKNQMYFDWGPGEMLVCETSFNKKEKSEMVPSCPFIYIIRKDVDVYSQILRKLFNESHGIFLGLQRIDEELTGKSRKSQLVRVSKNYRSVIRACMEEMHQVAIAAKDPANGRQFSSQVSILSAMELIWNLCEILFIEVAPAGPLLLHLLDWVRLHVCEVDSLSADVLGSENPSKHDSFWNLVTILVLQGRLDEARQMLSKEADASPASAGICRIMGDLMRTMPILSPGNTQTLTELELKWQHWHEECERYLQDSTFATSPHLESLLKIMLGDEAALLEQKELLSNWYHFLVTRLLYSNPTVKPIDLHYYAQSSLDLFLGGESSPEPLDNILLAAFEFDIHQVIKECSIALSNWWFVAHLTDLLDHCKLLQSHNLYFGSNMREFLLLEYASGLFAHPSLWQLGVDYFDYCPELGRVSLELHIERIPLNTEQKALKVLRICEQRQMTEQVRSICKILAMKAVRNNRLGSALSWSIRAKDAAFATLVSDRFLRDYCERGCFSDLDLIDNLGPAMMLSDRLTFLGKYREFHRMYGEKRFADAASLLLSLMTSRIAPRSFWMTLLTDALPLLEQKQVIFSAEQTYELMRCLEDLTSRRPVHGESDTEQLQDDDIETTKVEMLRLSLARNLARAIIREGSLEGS
UniProt Q9Y2X3, sequence (Q9Y2X3 whole entry, looked up): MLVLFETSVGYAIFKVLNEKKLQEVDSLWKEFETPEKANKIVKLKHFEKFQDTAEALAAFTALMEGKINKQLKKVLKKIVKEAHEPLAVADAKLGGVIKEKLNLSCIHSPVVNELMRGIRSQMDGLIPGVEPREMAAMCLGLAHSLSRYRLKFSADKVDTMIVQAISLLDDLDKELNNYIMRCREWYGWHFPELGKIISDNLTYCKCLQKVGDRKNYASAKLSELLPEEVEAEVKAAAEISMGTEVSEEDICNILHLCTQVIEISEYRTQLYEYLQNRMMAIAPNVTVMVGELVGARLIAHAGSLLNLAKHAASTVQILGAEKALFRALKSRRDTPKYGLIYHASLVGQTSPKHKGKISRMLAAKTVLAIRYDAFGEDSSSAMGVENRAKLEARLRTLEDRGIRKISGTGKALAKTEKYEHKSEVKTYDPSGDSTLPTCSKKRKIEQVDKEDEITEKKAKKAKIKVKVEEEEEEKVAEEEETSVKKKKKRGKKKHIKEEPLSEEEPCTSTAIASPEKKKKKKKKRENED
UniProt Q9BUB5, sequence (Q9BUB5 whole entry, looked up): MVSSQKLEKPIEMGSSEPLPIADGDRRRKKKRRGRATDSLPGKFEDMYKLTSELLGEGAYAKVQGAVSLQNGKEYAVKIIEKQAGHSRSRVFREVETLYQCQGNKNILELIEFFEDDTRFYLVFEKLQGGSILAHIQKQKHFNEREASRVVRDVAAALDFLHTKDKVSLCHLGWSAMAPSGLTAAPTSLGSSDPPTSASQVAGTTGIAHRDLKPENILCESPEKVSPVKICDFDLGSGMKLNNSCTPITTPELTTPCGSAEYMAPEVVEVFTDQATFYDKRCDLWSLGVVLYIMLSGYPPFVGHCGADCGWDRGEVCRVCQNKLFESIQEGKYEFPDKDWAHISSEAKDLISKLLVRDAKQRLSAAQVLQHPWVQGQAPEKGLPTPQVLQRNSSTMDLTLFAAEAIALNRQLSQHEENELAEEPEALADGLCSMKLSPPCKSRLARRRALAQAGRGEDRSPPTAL

Target | log2 fold change [1] | log2 fold change (volasertib) | log2 fold change [2] | log2 fold change (epoxomicin) | log2 fold change [3] | log2 fold change [4] | log2 fold change [5] | log2 fold change (rosiglitazone) | log2 fold change [6] | log2 fold change [7] | log2 fold change (saracatinib) | log2 fold change (sotrastaurin) | log2 fold change (alvocidib) | log2 fold change (Tubastatin A) | log2 fold change [8] | log2 fold change (defactinib) | log2 fold change (rucaparib) | log2 fold change [9] | log2 fold change (encorafenib) | log2 fold change [10]
MKNK1 (UniProt Q9BUB5) | -0.148 | -0.183 | -0.025 | 0.018 | -0.023 | -0.101 | 0.009 | 0.036 | -0.095 | -0.006 | 0.049 | -0.088 | -0.06 | 0.037 | 0.038 | -0.102 | 0.099 | 0.051 | 0.018 | -0.053
NBN (UniProt O60934) | -0.072 | -0.219 (active) | 0.031 | 0.073 | -0.038 | 0.002 | 0.061 | 0.034 | -0.043 | -0.116 | -0.008 | -0.03 | -0.197 | 0.191 | -0.065 | -0.159 | 0.006 | 0.049 | 0.003 | -0.019
NOP58 (UniProt Q9Y2X3) | 0.095 | -0.066 | 0.057 | -0.263 | 0.005 | 0.192 | 0.052 | -0.052 | 0.234 | 0.2 | -0.044 | -0.008 | 0.075 | 0.014 | -0.058 | -0.004 | 0.304 | -0.01 | 0.106 | -0.076
MRPS12 (UniProt O15235) | -0.043 | -0.024 | 0.077 | -0.001 | -0.04 | -0.072 | -0.103 | 0.063 | 0.091 | -0.014 | -0.19 | -0.068 | -0.001 | -0.02 | -0.017 | 0.119 | 0.299 | 0.233 | 0.105 | 0.048
MRPS33 (UniProt Q9Y291) | 0.016 | 0.025 | 0.057 | -0.012 | 0 | -0.011 | -0.01 | -0.007 | -0.001 | 0.017 | -0.033 | -0.077 | -0.038 | 0.02 | -0.018 | 0.087 | 0.119 | 0.04 | 0.024 | 0.02
NAA38 isoform 2 (UniProt Q9BRA0) | -0.045 | -0.017 | -0.025 | 0.029 | 0.265 (active) | -0.127 | -0.026 | 0.017 | -0.095 | 0.064 | -0.02 | 0.009 | -0.108 | 0.081 | -0.044 | -0.101 | 0.023 | 0.044 | 0.022 | -0.058
MRPS35 (UniProt P82673) | 0.064 | 0.014 | 0.029 | 0.048 | -0.054 | -0.076 | 0.027 | -0.08 | -0.013 | -0.007 | -0.18 | -0.033 | 0.01 | 0.078 | -0.022 | 0.043 | 0.071 | 0.062 | 0.039 | 0.007
NEDD4L (UniProt Q96PU5) | -0.02 | -0.425 (active) | 0.03 | 0.012 | -0.015 | -0.09 | 0.023 | 0.029 | 0.039 | -0.099 | -0.014 | -0.063 | -0.121 | 0.057 | 0.068 | -0.135 | 0.002 | -0.059 | 0.03 | -0.023
NUP85 (UniProt Q9BW27) | -0.158 | -0.561 (active) | -0.008 | 0.022 | -0.024 | -0.01 | -0.004 | 0.019 | -0.038 | -0.045 | 0.027 | -0.026 | -0.023 | -0.001 | -0.021 | -0.097 | -0.047 | -0.034 | 0.025 | 0.003
MRPS15 (UniProt P82914) | -0.021 | -0.048 | 0.163 | -0.007 | -0.084 | -0.115 | -0.01 | 0.032 | 0.049 | 0.042 | -0.134 | -0.079 | -0.057 | 0.039 | -0.07 | 0.035 | 0.084 | 0.115 | 0.039 | -0.01
NMT2 (UniProt O60551) | 0.013 | -0.177 | 0.039 | 0.01 | -0.001 | -0.098 | -0.013 | -0.056 | 0.002 | -0.208 | -0.031 | 0.007 | -0.021 | 0.008 | 0.146 | -0.016 | -0.04 | -0.027 | 0.02 | 0.023
MRPS22 (UniProt P82650) | 0.007 | -0.05 | 0.125 | 0.004 | -0.03 | -0.068 | 0.004 | -0.006 | 0.084 | 0.103 | -0.098 | -0.122 | -0.051 | -0.006 | -0.038 | 0.058 | 0.143 | 0.169 | 0.064 | -0.051
MSH6 (UniProt P52701) | -0.306 | -0.683 (active) | 0.227 | 0.097 | -0.127 | -0.089 | 0.172 | 0.179 | -0.044 | -0.261 | -0.142 | -0.278 | -0.255 | 0.127 | -0.049 | -0.379 | -0.014 | 0.102 | 0.141 | -0.098
NUP205 (UniProt Q92621) | -0.108 | -0.35 (active) | 0.079 | -0.071 | -0.036 | -0.013 | 0.032 | 0.041 | -0.041 | -0.233 (active) | -0.003 | -0.057 | -0.127 | 0.023 | -0.024 | -0.132 | -0.065 | -0.012 | 0.096 | -0.038
NFATC3 (UniProt Q12968) | 0.038 | -0.331 | 0.073 | -0.046 | 0.065 | -0.038 | 0.049 | 0.068 | 0.036 | 0.039 | -0.003 | -0.451 (active) | -0.148 | 0.058 | -0.103 | -0.208 | 0.281 | -0.539 (active) | -0.166 | -0.051
OGFR (UniProt Q9NZT2) | 0.026 | -0.103 | 0.167 | -0.076 | 0.018 | -0.041 | 0.142 | 0.007 | -0.027 | -0.134 | -0.044 | -0.146 | -0.04 | 0.089 | -0.028 | -0.094 | 0.132 | 0.009 | 0.031 | -0.154
